Laboratory results reported in PubChem BioAssay (NCI).
About 83,000 compounds went through this panel and 20% of them were active in at least one assay; those are over-represented in the sample as a whole.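 Plates (96-well) were seeded with cells, treated with compound at one concentration, and incubated for 48 hours before percent growth was determined.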 Values without a mark were called inactive. Activity calls are given as the source filed them. Rule for the calls: active = growth percent below 10; inactive = the rest.

tested on: HL-60(TB) leukemia; assay: NCI-60 one-dose screen, 48 h (100 = growth as untreated, 0 = no growth, -100 = all killed); conditions: 10 µM unless noted

| Compound | growth |
| --- | --- |
| O=c1c2cccc3c(N4CCOCC4)ccc(c32)c2nc3ccccc3n12 | 80.2% |
| CC(CN)[C@@H]1CC[C@]2(CO)CC[C@]3(C)[C@H](CC[C@@H]4[C@@]5(C)CCC(NCCO)C(C)(C)[C@@H]5CC[C@]43C)[C@@H]12 (stereo not given in full) | 60% |
| CN1/C(=C\C(I)C(I)C2=[N+](C)c3ccccc3C2(C)C)C(C)(C)c2ccccc21 (stereo not given) | -20.1% (active) |
| c1ccc2c(c1)oc1cc3sccc3nc12 | 103% |
| O=S(=O)(NCCCNc1nccc(-c2c(-c3ccccc3)nc3sccn23)n1)c1ccc(F)cc1 | 22.5% |
| Clc1ccc2c(NC3CCC(NC4CCCCC4)CC3)ccnc2c1 (stereo not given) | 67.3% |
| COc1cc(NC(=O)c2cc(OC)c3ccn(C)c3c2)cc2c1C[C@]1(C)CC[C@@H](O)C(C)(C)[C@H]1O2 | 31.5% |
| C(=C1c2ccccc2-c2ccccc21)c1ccccn1 | 52.3% |
| COC(=O)C(O)c1ccccc1 (stereo not given) | 109% |
| O=C(/C=C/c1ccc([N+](=O)[O-])cc1)c1ccccc1 | 35.1% |
| c1cc(-c2nnc(SSc3ncnc4nc[nH]c34)o2)ccn1 | 18% |
| N#Cc1cnc2cc(OC[C@@H](O)CO)c(NC(=O)C3CCCC3)cc2c1Nc1ccc(OCc2cccc(F)c2)c(Cl)c1 | -28.8% (active) |
| Nc1nc(NC(=O)Nc2ccc(C(=O)O)cc2)nn1-c1ccc(S(N)(=O)=O)cc1 | 102% |
| Cc1cc(=O)c2c(C)ccc(C)c2[nH]1 | 96.7% |
| CCN(CC)CCn1c2ccc(OC)cc2c2sc3cc(O)ccc3c(=O)c21 | 31% |
| Cn1cnc([N+](=O)[O-])c1S(=O)(=O)Oc1ccccc1 | 54.3% |
| CN(C)CCCC1(c2ccc(F)cc2)OCc2cc(-c3csc4ccccc34)ccc21 (stereo not given) | -52.1% (active) |
| O=S(=O)(NCCNc1nccc(-c2c(-c3ccc(F)cc3)nc3sccn23)n1)c1ccc(F)cc1 | 117% |
| COc1cnc2c(c1)C(=O)c1c-2n(CCCN2CCC(O)CC2)c(=O)c2cc(F)ccc12 | -8.3% (active) |
| N#CCCN1C/C(=C/c2ccccc2)C(=O)/C(=C/c2ccccc2)C1 | 43.2% |
| O=C(Cc1ccc([N+](=O)[O-])cc1)Oc1ccccc1 | 105% |
| C=CC(=O)Nc1ccc(Oc2nccc(Nc3nnc(-c4ccc(C)cc4)s3)n2)cc1 | 41.6% |
| COc1ccc(C2CC(c3ccc(OC)c(OC)c3)=NN2C(=O)c2cc(OC)c(OC)c(OC)c2)c(OC)c1 (stereo not given) | 84% |
| Cc1cc(N=O)cc(C(C)(C)C)c1O | 99.6% |
| Cc1nn(-c2nc(-c3cc4ccccc4oc3=O)cs2)c(C)c1N=Nc1ccccc1 | 101% |
